Experimental data: PubChem BioAssay (NCI)
Compounds without any hit were thinned out: in the full panel of roughly 83,000, 20% have a hit.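 Activity criterion: percent growth below 10, measured after cells in 96-well plates were exposed to a single compound concentration for 48 hours.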 Calls of active or inactive are those of the source.

Tests used:
Assay in all cases: NCI-60 one-dose screen, 48 h (100 = growth as untreated, 0 = no growth, -100 = all killed)
Conditions in all cases: 10 µM unless noted
[1] = system: SK-MEL-2 melanoma
[2] = system: EKVX NSCLC
[3] = system: SN12C renal
[4] = system: UO-31 renal
[5] = system: TK-10 renal
[6] = system: ACHN renal
[7] = system: CAKI-1 renal
[8] = system: A498 renal
[9] = system: CCRF-CEM leukemia

Measured: growth

CCCCCCCCc1cc[n+](CC(=O)c2ccc(Br)cc2)cc1
active: [1] 0.325% | [3] 8.54% | [5] -67.5% | [6] 9.78% | [9] 0.476%
inactive: [2] 35.7% | [4] 38.2% | [7] 41.4% | [8] 88.8%

COc1ccc(N(C)c2nc(Cl)nc3cnn(C)c23)cc1
active: [8] -9.16%
inactive: [1] 22.2% | [2] 46.1% | [3] 27.8% | [4] 34% | [5] 50.9% | [6] 23.9% | [7] 22.9% | [9] 13%

C[C@H]1[C@H]2C3=CC[C@@H]4[C@@]5(C)C/C(=C/c6ccncc6)C(=O)C(C)(C)[C@@H]5CC[C@@]4(C)[C@]3(C)CC[C@@]2(C(=O)N2CCN(C)CC2)CC[C@@H]1C
inactive: [1] 96.3% | [2] 78.3% | [3] 78.9% | [4] 62.4% | [5] 86.1% | [6] 91% | [7] 75.1% | [8] 93.9%

CCCc1nc2ccccn2c1Nc1ccc(C(=O)NO)cc1
inactive: [1] 92.1% | [2] 100% | [3] 86.5% | [4] 83.3% | [5] 94.7% | [6] 91.8% | [7] 88.8% | [8] 87.3% | [9] 74.2%

Clc1ccc(/C=C/c2nc(Nc3ccc(Cl)cc3)c3ccccc3n2)cc1
inactive: [1] 106% | [2] 90.5% | [3] 103% | [4] 70% | [5] 121% | [6] 105% | [7] 90.1% | [8] 94.9% | [9] 102%

C=C1c2c(C)nn(-c3ccc(O)cc3)c2N(C)C23C[C@@H]1C1(C)c4c(C)nn(-c5ccc(O)cc5)c4N(C)C(C)(C[C@H]12)C3 (stereo partly specified)
active: [9] 4.13%
inactive: [1] 44.3% | [2] 26.1% | [3] 30% | [4] 22.4% | [5] 57.3% | [6] 24.6% | [7] 27.2% | [8] 34.8%

CCCCCCNCc1cc(C(C)(C)C)cc(CNCCCCCC)c1O
active: [1] -7.07% | [2] -47.9% | [3] -42.2% | [4] -80.7% | [5] -80.4% | [6] -84.2% | [8] -7.12% | [9] -10.4%
inactive: [7] 16.7%

CCOc1ccc(S(=O)(=O)c2ccc(C)cc2)c2c1no[n+]2[O-]
inactive: [1] 82.5% | [2] 83.9% | [3] 94.8% | [4] 83.3% | [5] 92.3% | [6] 85.6% | [7] 71.8% | [8] 67.2% | [9] 75.7%

Cc1cc(Cl)nc(N(CCCNc2ccnc3cc(Cl)ccc23)Cc2ccccn2)n1
inactive: [1] 64.2% | [2] 64.7% | [3] 52.6% | [4] 27.2% | [5] 66.1% | [6] 54.2% | [7] 48.5% | [8] 30.4% | [9] 36.1%

O=C1/C(=C/c2ccc([N+](=O)[O-])cc2)COc2ccc(O)c(O)c21
active: [3] -47.3% | [4] -98.6% | [5] -8.97% | [6] -77.5% | [7] -53.1% | [9] -2.51%
inactive: [1] 85.5% | [2] 41.3% | [8] 86.3%

Clc1ccc2c(NCCCN3CCN(c4nc(-n5ccnc5)nc5ccccc45)CC3)ccnc2c1
inactive: [1] 97.7% | [2] 86% | [3] 84.1% | [4] 43.5% | [5] 122% | [6] 110% | [7] 86.3% | [8] 85.1%
active: [9] 6.59%

COc1ccc(Oc2nc(Nc3ccc(N4CCCCC4)nc3)ncc2NC(=O)c2cc(OC)cc(OC)c2)cc1
inactive: [1] 41.2% | [2] 40.8% | [3] 53.2% | [4] 33.3% | [5] 75.5% | [6] 28.8% | [7] 41.8% | [8] 39.1% | [9] 20%

Oc1[nH]c2ccccc2c1/C=c1/cc2c(c(-c3ccc(F)cc3)n1)=Nc1ccccc1-2
inactive: [2] 38.2% | [5] 16.3% | [7] 14.8%
active: [1] -3.73% | [3] -0.749% | [4] -12.1% | [6] -43.4% | [8] -4.07%

Clc1cnc(Nc2ccc(OCCN3CCCC3)cc2)nc1NCc1ccco1
inactive: [2] 25.2% | [7] 10% | [8] 17.6%
active: [1] -10.3% | [3] 5.92% | [4] -3.47% | [5] 9.62% | [6] -10.2% | [9] 7.04%

C=C(CNCCc1ccc(O)cc1)[C@@H]1CC[C@]2(COC3CCCCO3)CC[C@]3(C)[C@H](CC[C@@H]4[C@@]5(C)CCC(NCCO)C(C)(C)[C@@H]5CC[C@]43C)[C@@H]12 (stereo partly specified)
active: [1] -81.3% | [2] -77.5% | [3] -92.2% | [4] -97.3% | [5] -89.7% | [6] -99.2% | [7] -92.1% | [8] -1.47% | [9] -51.1%

CCCCOc1ccc(NC(=O)n2nc(N=NN(C)C)c3ccc(Cl)cc32)cc1
inactive: [1] 97.6% | [2] 102% | [3] 93.5% | [4] 65.7% | [5] 126% | [6] 93.8% | [7] 90.7% | [8] 100% | [9] 88.9%

COc1cc2c(O)n(CCCn3ccnc3)c3c4cnc5cccc(c(=O)c3c2cc1OC)c54
inactive: [1] 71% | [2] 49.6% | [3] 19.2% | [4] 64.7% | [5] 92.7% | [6] 27.2% | [7] 66.4% | [8] 21.5% | [9] 11%

Cc1cc(N(CCCNc2ccnc3cc(Cl)ccc23)Cc2ccccn2)nc(N2CCOCC2)n1
inactive: [1] 97.9% | [2] 89.5% | [3] 95.6% | [4] 63.9% | [5] 110% | [6] 101% | [7] 87.8% | [8] 92.5% | [9] 86%

COc1ccc(/C=C(\C#N)n2nnc3cc(F)c(F)cc32)c(OC)c1OC
inactive: [1] 79% | [2] 72.8% | [3] 67% | [4] 52.4% | [5] 126% | [6] 66.2% | [7] 87.7%

C=C(CNCCc1ccc(O)cc1)[C@@H]1CC[C@]2(COC3CCCCO3)CC[C@]3(C)[C@H](CC[C@@H]4[C@@]5(C)CCC(N)C(C)(C)[C@@H]5CC[C@]43C)[C@@H]12 (stereo partly specified)
active: [1] -82.9% | [2] -74.6% | [3] -85.2% | [4] -96.8% | [5] -90.7% | [6] -99% | [7] -91.8% | [8] -98.7% | [9] -64.1%

CS(=O)(=O)c1ccc(-c2nc3cc(Cl)ccc3n2CC(=O)N/N=C/c2ccc(Cl)cc2)cc1
inactive: [1] 44.3% | [2] 72.1% | [3] 69.3% | [4] 77.8% | [5] 81.7% | [6] 61.5% | [7] 71.3% | [8] 68.4% | [9] 19.9%

COC(=O)c1ccc(CSc2nnc(-c3ccncc3)o2)cc1
inactive: [1] 102% | [2] 101% | [3] 96.2% | [4] 79.7% | [5] 116% | [6] 100% | [7] 90.3% | [8] 120% | [9] 99.3%

C=C(C)[C@@H]1CC[C@]2(CN)CC[C@]3(C)[C@H](CC[C@@H]4[C@@]5(C)CCC(N)[C@@](C)(CO)[C@@H]5CC[C@]43C)[C@@H]12 (stereo partly specified)
active: [1] -86.4% | [3] -69.3% | [5] -86.3% | [6] -77.7% | [7] -15.7% | [9] -44.8%
inactive: [2] 21.3% | [4] 65.8% | [8] 81.4%

COc1ccc(Oc2nc(Nc3ccc(N4CCOCC4)nc3)ncc2NC(=O)c2cc(OC)cc(OC)c2)cc1
inactive: [1] 47.6% | [2] 89.3% | [3] 93.7% | [4] 56.3% | [5] 83.4% | [6] 75.1% | [7] 67.3% | [8] 53.7% | [9] 64.2%

CCN(CC)CC(O)CNc1c2ccc(Cl)cc2nc2ccc(OC)cc12 (stereo unspecified)
inactive: [6] 12.1% | [8] 43.6%
active: [1] -63.4% | [2] 7.93% | [3] 4.08% | [4] -19.3% | [5] -21.8% | [7] -63.6% | [9] 0.913%

COc1ccc(/C=C2\COc3ccc(O)c(O)c3C2=O)c(OC)c1
active: [9] 4.18%
inactive: [1] 90.7% | [2] 85.3% | [3] 33% | [4] 34.5% | [5] 22.5% | [6] 56.2% | [7] 36.6% | [8] 114%

CCc1cc(Cc2cc(CC)cc(C(C)(C)C)c2O)c(O)c(C(C)(C)C)c1
inactive: [1] 52.9% | [2] 17.7% | [3] 19.1% | [4] 30.4% | [5] 37.8% | [6] 13.1% | [7] 19.6% | [8] 63.7%

O=c1[nH]c(NCc2nnnn2-c2ccc(Br)cc2)nc2sc3c(c12)CCCC3
inactive: [1] 108% | [2] 96.3% | [3] 97.6% | [4] 77.9% | [5] 98.1% | [6] 98.9% | [7] 89.6% | [8] 84.6% | [9] 90.8%

C=C1c2c(C)nn(-c3ccc(N)cc3)c2N(C)C23CC1C1(C)c4c(C)nn(-c5ccc(N)cc5)c4N(C)C(C)(CC12)C3 (stereo unspecified)
inactive: [1] 79.2% | [2] 52.3% | [3] 89.5% | [4] 51% | [5] 76.2% | [6] 58.9% | [7] 76.6% | [8] 89.4% | [9] 47.8%
